In PMC7826789 (International Journal of Molecular Sciences, 2021):

Legend:
Details in all cases: Compound Concentration (nM):1000
[1] = test system: ROCK2
[2] = test system: ROS1
[3] = test system: RPS6KA4(Kin.Dom.1-N-terminal)
[4] = test system: RPS6KA4(Kin.Dom.2-C-terminal)
[5] = test system: RPS6KA5(Kin.Dom.1-N-terminal)
[6] = test system: RPS6KA5(Kin.Dom.2-C-terminal)
[7] = test system: T1, RSK1(Kin.Dom.1-N-terminal)
T1 construct: gene RPS6KA1

[8] = test system: T2, RSK1(Kin.Dom.2-C-terminal)
T2 construct: gene RPS6KA1

[9] = test system: T3, RSK2(Kin.Dom.1-N-terminal)
T3 construct: gene RPS6KA3

[10] = test system: T4, RSK2(Kin.Dom.2-C-terminal)
T4 construct: gene RPS6KA3

[11] = test system: T5, RSK3(Kin.Dom.1-N-terminal)
T5 construct: gene RPS6KA2

[12] = test system: T6, RSK3(Kin.Dom.2-C-terminal)
T6 construct: gene RPS6KA2

[13] = test system: T7, RSK4(Kin.Dom.1-N-terminal)
T7 construct: gene RPS6KA6

[14] = test system: T8, RSK4(Kin.Dom.2-C-terminal)
T8 construct: gene RPS6KA6

[15] = test system: T9, S6K1
T9 construct: gene RPS6KB1

[16] = test system: SBK1
[17] = test system: SGK2
[18] = test system: SGK3
[19] = test system: T10, SGK
T10 construct: gene SGK1

[20] = test system: SIK2
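Also: KINOMEscan scanMAX binding as percent activity remaining versus control; lower means stronger binding.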

Structure (SMILES) | Percent Control [1] [%] | Percent Control [2] [%] | Percent Control [3] [%] | Percent Control [4] [%] | Percent Control [5] [%] | Percent Control [6] [%] | Percent Control [7] [%] | Percent Control [8] [%] | Percent Control [9] [%] | Percent Control [10] [%] | Percent Control [11] [%] | Percent Control [12] [%] | Percent Control [13] [%] | Percent Control [14] [%] | Percent Control [15] [%] | Percent Control [16] [%] | Percent Control [17] [%] | Percent Control [18] [%] | Percent Control [19] [%] | Percent Control [20] [%]
COc1ccccc1-c1cc(/C=C2\C(=O)Nc3ncc(Br)cc32)cc(Br)c1O [GW442130X] | 82 | 95 | 100 | 68 | 76 | 46 | 100 | 58 | 100 | 79 | 100 | 100 | 100 | 100 | 100 | 95 | 85 | 94 | 71 | 100
COc1cc(N2CCN(C(C)C)CC2)ccc1Nc1nc(Nc2ccc(F)cc2C(=O)NC[C@@H](O)CO)c2cc[nH]c2n1 [GSK1392956A] | 100 | 52 | 100 | 33 | 100 | 47 | 27 | 78 | 5.7 | 100 | 67 | 72 | 55 | 86 | 94 | 64 | 100 | 91 | 99 | 100
COc1ccc2cc(-c3c(-c4ccncc4)nc(-c4ccc(S(C)(=O)=O)cc4C)n3C)ccc2c1 [SB-633825] | 80 | 69 | 100 | 91 | 95 | 51 | 82 | 97 | 62 | 70 | 98 | 100 | 60 | 83 | 66 | 78 | 59 | 73 | 94 | 100
COc1ccc2[nH]c3c4[nH]c5ccc(OC)cc5c4c4c(c3c2c1)C(=O)NC4=O [GW296115X] | 73 | 24 | 71 | 25 | 53 | 66 | 49 | 100 | 21 | 95 | 28 | 69 | 5.8 | 61 | 21 | 95 | 46 | 8.1 | 6.8 | 9.9
CCS(=O)(=O)c1ccc(OC)c(Nc2ncc(-c3cccc(F)c3)o2)c1 [GW621970X] | 100 | 90 | 100 | 94 | 100 | 100 | 100 | 100 | 100 | 83 | 100 | 100 | 100 | 100 | 93 | 100 | 100 | 98 | 100 | 63
CN(C)c1cc2c(Nc3ccc4c(cnn4Cc4ccccc4)c3)ncnc2cn1 [GW282974X] | 96 | 100 | 93 | 89 | 100 | 92 | 97 | 100 | 95 | 100 | 100 | 93 | 75 | 74 | 95 | 100 | 99 | 99 | 98 | 71
NS(=O)(=O)c1ccc(N/N=C2\C(=O)Nc3ccc(C(=O)NCCc4c[nH]cn4)cc32)cc1 [GW300660X] | 40 | 100 | 100 | 80 | 100 | 100 | 100 | 100 | 54 | 100 | 100 | 100 | 45 | 100 | 76 | 100 | 100 | 12 | 26 | 100
Cl.c1ccc(Cc2nc3ccc(Nc4ncnc5ccccc45)cc3[nH]2)cc1 [GR269666A] | 98 | 76 | 100 | 100 | 100 | 100 | 100 | 100 | 100 | 97 | 100 | 100 | 100 | 98 | 100 | 100 | 100 | 81 | 100 | 82
Cl.O=C(O[C@H]1CN[C@H](C#Cc2cc3ncnc(Nc4ccc5c(cnn5Cc5ccccc5)c4)c3s2)C1)N1CCOCC1 [GSK200398A] | 84 | 73 | 97 | 88 | 100 | 100 | 96 | 97 | 95 | 93 | 92 | 89 | 80 | 83 | 100 | 100 | 97 | 99 | 99 | 69
Cl.O=C(Nc1ccc(Oc2ccc3[nH]c(NC(=O)c4ccco4)nc3c2)cc1)Nc1cc(C(F)(F)F)ccc1F [GW683134A] | 57 | 61 | 100 | 82 | 95 | 75 | 100 | 100 | 100 | 100 | 92 | 100 | 100 | 100 | 43 | 100 | 100 | 100 | 100 | 100
Cl.O=S1CCN(Cc2ccc(-c3ccc4ncnc(Nc5ccc(OCc6ccccc6)c(F)c5)c4c3)o2)CC1 [GW576924A] | 94 | 100 | 100 | 100 | 100 | 100 | 100 | 100 | 100 | 100 | 100 | 100 | 97 | 100 | 97 | 100 | 100 | 78 | 100 | 81
Nc1ncnc2occ(-c3ccc(NC(=O)Nc4cc(C(F)(F)F)ccc4F)cc3)c12 [GW770249X] | 27 | 56 | 100 | 92 | 55 | 100 | 100 | 100 | 89 | 98 | 66 | 59 | 87 | 100 | 21 | 100 | 100 | 83 | 100 | 100
C[C@@H](Oc1cc(-n2cnc3ccc(OC4CCN(C)CC4)cc32)sc1C(N)=O)c1ccccc1Cl [GSK579289A] | 83 | 100 | 100 | 3.2 | 100 | 38 | 71 | 86 | 23 | 98 | 48 | 67 | 19 | 80 | 62 | 62 | 100 | 84 | 90 | 100
COc1cccc(-c2c[nH]c3c(N/N=C/c4ccncc4)ncnc23)c1 [GW814408X] | 73 | 100 | 100 | 62 | 100 | 100 | 88 | 77 | 75 | 100 | 100 | 100 | 49 | 100 | 84 | 83 | 38 | 59 | 22 | 17
COc1cc2ncn(-c3cc(O[C@H](C)c4ccccc4Cl)c(C(N)=O)s3)c2cc1OC [GSK237701A] | 83 | 92 | 92 | 68 | 100 | 72 | 96 | 87 | 50 | 77 | 100 | 90 | 45 | 94 | 68 | 83 | 87 | 75 | 90 | 65
COc1cc2ncnc(Nc3ccc4c(cnn4Cc4ccccc4)c3)c2cc1OC.Cl [GW282449A] | 100 | 89 | 42 | 93 | 84 | 100 | 100 | 100 | 100 | 99 | 100 | 100 | 92 | 100 | 100 | 100 | 100 | 100 | 100 | 68
CN(C)CCNC(=O)Nc1ccc(N(C)c2ccnc(Nc3ccc(CS(C)(=O)=O)cc3)n2)cc1.Cl [GW830900A] | 9.1 | 61 | 100 | 88 | 100 | 100 | 100 | 84 | 73 | 82 | 100 | 94 | 74 | 87 | 85 | 95 | 80 | 84 | 48 | 73
COc1cc(C)c(N(C)C(=O)CN(C)C)cc1Nc1nc(Nc2cccc(F)c2C(N)=O)c2cc[nH]c2n1 [GSK2219385] | 100 | 84 | 92 | 68 | 100 | 90 | 56 | 96 | 21 | 100 | 79 | 90 | 75 | 82 | 100 | 100 | 92 | 92 | 92 | 100
COC(=O)Nc1nc2ccc(Oc3ccc(NC(=O)Nc4cc(C(F)(F)F)ccc4F)cc3)cc2s1.Cl [GW693917A] | 86 | 95 | 100 | 80 | 100 | 100 | 99 | 94 | 98 | 86 | 65 | 91 | 76 | 79 | 54 | 100 | 80 | 78 | 87 | 68
